The nature of experiment [1]: NCI Yeast Anticancer Drug Screen. Data for the rad50 strain (AID 155).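 Also: 0% = growth of vehicle-only cultures of the same strain.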 The settings on record: S. cerevisiae rad50 strain growth inhibition, stronger effect = higher value. Summed up: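 Vehicle-treated cultures provide the reference for the growth inhibition reported for compound-exposed, repair-deficient yeast.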
The nature of experiment [2]: NCI Yeast Anticancer Drug Screen. Data for the mec2-1 strain (AID 157). To be noted: S. cerevisiae mec2-1 strain, stronger effect = higher value. Summed up:
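Each compound was tested on mec2-1 yeast, a strain altered in DNA damage repair or cell cycle control. Growth inhibition is reported relative to vehicle.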

The nature of experiment [3]: NCI Yeast Anticancer Drug Screen. Data for the sgs1 mgt1 strain (AID 161).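 Also: 0% = growth of cultures given vehicle only.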 The settings on record: S. cerevisiae sgs1 mgt1 strain, stronger effect = higher value. Summed up:
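Inhibition of yeast growth, normalised to vehicle-treated controls, is reported for a strain bearing genetic alterations in DNA damage repair.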

Experiment [4] can be described thus: NCI Yeast Anticancer Drug Screen. Data for the cln2 rad14 strain (AID 165).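 Also: 0% = growth equal to vehicle treated cultures.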 The settings on record: S. cerevisiae cln2 rad14 strain, stronger effect = higher value. Put shortly:
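Test compounds were added to cln2 rad14 yeast cultures; inhibition of growth was then determined by comparison with vehicle treatment.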

A short description of experiment [5]: NCI Yeast Anticancer Drug Screen. Data for the bub3 strain (AID 167). The settings on record: S. cerevisiae bub3 mutant strain, stronger effect = higher value. Put shortly: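 Mutant yeast screening strain plus compound; vehicle-treated cultures serve as the 0% inhibition reference.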
Experiment [6] in a line: NCI Yeast Anticancer Drug Screen. Data for the mlh1 rad18 strain (AID 175). To be noted: S. cerevisiae mlh1 rad18 strain growth inhibition, stronger effect = higher value. Summed up:
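Inhibition values reflect reduced growth of mutant yeast versus vehicle-treated controls following compound exposure; the mutations affect DNA damage repair.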

Setting [7] is: at 5.0 µM (retest, dose inferred, filed as 0.5).
[8] abbreviates: at 50.0 µM (retest, dose inferred, filed as 5.0).

This is part of a sample that, as a whole, favours compounds with a hit. Of some 79,000 tested, about 15% had one in any assay. Values without a mark were called inactive. Active and inactive are the calls of the source. Rule as the data show it: active = growth inhibition above about 70%; inactive = the rest.

In the case of `O=C(N=c1sc2ccccc2s1)N=c1sc2ccccc2s1`, the growth inhibition was 1% in experiment [1] (setting [7]); 10% in experiment [1] (setting [8]); 45.9% in experiment [1] (at 50.0 µM); 35% in experiment [2] (setting [7]); -14% in experiment [2] (setting [8]); -2.6% in experiment [2] (at 50.0 µM). Also, the growth inhibition is 14% in experiment [3] (setting [7]); -20% in experiment [3] (setting [8]); 47.6% in experiment [3] (at 50.0 µM); -32% in experiment [4] (setting [7]); 6% in experiment [4] (setting [8]); 84% (active) in experiment [4] (at 50.0 µM). Further, the growth inhibition is -11% in experiment [5] (setting [7]); 7% in experiment [5] (setting [8]); 29.6% in experiment [5] (at 50.0 µM); -20% in experiment [6] (setting [7]); 10% in experiment [6] (setting [8]); 50% in experiment [6] (at 50.0 µM).

In the case of `O=C(CC1(O)C(=O)Nc2c(Cl)ccc(Cl)c21)c1ccc(Cl)cc1Cl` (configuration not stated), the growth inhibition is 25% in experiment [1] (setting [7]); 25% in experiment [1] (setting [8]); 91.6% (active) in experiment [1] (at 50.0 µM); 13% in experiment [2] (setting [7]); 13% in experiment [2] (setting [8]); 90.7% (active) in experiment [2] (at 50.0 µM). Moreover, the growth inhibition in experiment [3] (setting [7]) is 18%; in experiment [3] (setting [8]), 18%; in experiment [3] (at 50.0 µM), 90.8% (active); in experiment [4] (setting [7]), -6%; in experiment [4] (setting [8]) it was -6%; in experiment [4] (at 50.0 µM), 91.3% (active). Besides, the growth inhibition in experiment [5] (setting [7]) was -2%; in experiment [5] (setting [8]) it was -2%; in experiment [5] (at 50.0 µM) it was 93.7% (active); in experiment [6] (setting [7]), 19%; in experiment [6] (setting [8]), 19%; in experiment [6] (at 50.0 µM), 92.2% (active).

As to `O=c1[nH]c2c([N+](=O)[O-])cc(Cl)cc2nc1/C=C(\O)c1ccccc1`, the growth inhibition in experiment [1] (setting [7]) is 17%; in experiment [1] (setting [8]) it was 81% (active); in experiment [1] (at 50.0 µM), 49.6%; in experiment [2] (setting [7]), -3%; in experiment [2] (setting [8]), 65%; in experiment [2] (at 50.0 µM) it was 4.65%. The growth inhibition in experiment [3] (setting [7]) was 7%; in experiment [3] (setting [8]), 63%; in experiment [3] (at 50.0 µM), 66.8%; in experiment [4] (setting [7]) it was 4%; in experiment [4] (setting [8]), 59%; in experiment [4] (at 50.0 µM) it was 45.4%. In addition, the growth inhibition in experiment [5] (setting [7]) was 16%; in experiment [5] (setting [8]), 77% (active); in experiment [5] (at 50.0 µM), -2.5%; in experiment [6] (setting [7]), -9%; in experiment [6] (setting [8]) it was 80% (active); in experiment [6] (at 50.0 µM), 83.9% (active).

As for `CNC(=O)N1N[C@H](c2ccccc2)[C@@H]1c1ccccc1`, the growth inhibition in experiment [1] (setting [7]) is 25%; in experiment [1] (setting [8]), 69%; in experiment [1] (at 50.0 µM) it was 30.6%; in experiment [2] (setting [7]) it was 15%; in experiment [2] (setting [8]), 50%; in experiment [2] (at 50.0 µM) it was 35%. Also, the growth inhibition in experiment [3] (setting [7]) is 21%; in experiment [3] (setting [8]) it was 63%; in experiment [3] (at 50.0 µM), 47.4%; in experiment [4] (setting [7]), 20%; in experiment [4] (setting [8]) it was 32%; in experiment [4] (at 50.0 µM), 36.9%. Moreover, the growth inhibition in experiment [5] (setting [7]) is 29%; in experiment [5] (setting [8]), 72% (active); in experiment [5] (at 50.0 µM) it was 46.9%; in experiment [6] (setting [7]), 23%; in experiment [6] (setting [8]), 60%; in experiment [6] (at 50.0 µM) it was -14.1%.

Take `CCN(CC)CCOc1ccc(-c2nc3cc(Cl)ccc3s2)cc1`: the growth inhibition was 29% in experiment [1] (setting [7]); 88% (active) in experiment [1] (setting [8]); 75% (active) in experiment [1] (at 50.0 µM); 54% in experiment [2] (setting [7]); 86% (active) in experiment [2] (setting [8]); 35.8% in experiment [2] (at 50.0 µM). The growth inhibition in experiment [3] (setting [7]) is 23%; in experiment [3] (setting [8]), 91% (active); in experiment [3] (at 50.0 µM), 91% (active); in experiment [4] (setting [7]), 31%; in experiment [4] (setting [8]) it was 84% (active); in experiment [4] (at 50.0 µM) it was 48%. For the same compound, the growth inhibition is 61% in experiment [5] (setting [7]); 90% (active) in experiment [5] (setting [8]); 85.7% (active) in experiment [5] (at 50.0 µM); 39% in experiment [6] (setting [7]); 82% (active) in experiment [6] (setting [8]); 83.3% (active) in experiment [6] (at 50.0 µM).

On to `CCN(CC)CCCNc1c(O)cc(C)c2sc3ccccc3c(=O)c12`, for which the growth inhibition is 17% in experiment [1] (setting [7]); 98% (active) in experiment [1] (setting [8]); 98.7% (active) in experiment [1] (at 50.0 µM); 6% in experiment [2] (setting [7]); 99% (active) in experiment [2] (setting [8]); 99.2% (active) in experiment [2] (at 50.0 µM). Further, the growth inhibition in experiment [3] (setting [7]) is 4%; in experiment [3] (setting [8]), 99% (active); in experiment [3] (at 50.0 µM), 99% (active); in experiment [4] (setting [7]) it was 12%; in experiment [4] (setting [8]), 96% (active); in experiment [4] (at 50.0 µM) it was 98.3% (active). For the same compound, the growth inhibition in experiment [5] (setting [7]) is 14%; in experiment [5] (setting [8]), 95% (active); in experiment [5] (at 50.0 µM), 98.4% (active); in experiment [6] (setting [7]), 6%; in experiment [6] (setting [8]), 98% (active); in experiment [6] (at 50.0 µM) it was 98.8% (active).

As to `O=C1CCCCCC1Cc1cc(O)c(CC2CCCCCC2=O)cc1O` (configuration not stated), the growth inhibition was 10% in experiment [1] (setting [7]); 54% in experiment [1] (setting [8]); 91.8% (active) in experiment [1] (at 50.0 µM); 8% in experiment [2] (setting [7]); 34% in experiment [2] (setting [8]); 80.2% (active) in experiment [2] (at 50.0 µM). The growth inhibition in experiment [3] (setting [7]) was 12%; in experiment [3] (setting [8]) it was 82% (active); in experiment [3] (at 50.0 µM), 86.5% (active); in experiment [4] (setting [7]) it was -6%; in experiment [4] (setting [8]) it was 32%; in experiment [4] (at 50.0 µM) it was 11.2%. For the same compound, the growth inhibition is -3% in experiment [5] (setting [7]); 33% in experiment [5] (setting [8]); 64.2% in experiment [5] (at 50.0 µM); 8% in experiment [6] (setting [7]); 88% (active) in experiment [6] (setting [8]); 35.2% in experiment [6] (at 50.0 µM).

Turning to `CCOP(=O)(OCC)/C(=C\NC(=S)N=Nc1c(O)[nH]c2ccccc12)C(=O)OC`, the growth inhibition in experiment [1] (setting [7]) is 29%; in experiment [1] (setting [8]), 81% (active); in experiment [1] (at 50.0 µM) it was 19.6%; in experiment [2] (setting [7]) it was 4%; in experiment [2] (setting [8]) it was 89% (active); in experiment [2] (at 50.0 µM), 11.2%. Moreover, the growth inhibition in experiment [3] (setting [7]) is 6%; in experiment [3] (setting [8]), 83% (active); in experiment [3] (at 50.0 µM), 7.85%; in experiment [4] (setting [7]), 2%; in experiment [4] (setting [8]), 67%; in experiment [4] (at 50.0 µM), 46.1%. Also, the growth inhibition is -8% in experiment [5] (setting [7]); 62% in experiment [5] (setting [8]); 13.8% in experiment [5] (at 50.0 µM); 5% in experiment [6] (setting [7]); 84% (active) in experiment [6] (setting [8]); 14.6% in experiment [6] (at 50.0 µM).

Take `Clc1ccc(CN2CCCN(Cc3ccc(Cl)cc3)C2C2CCC=CO2)cc1` (configuration not stated): the growth inhibition in experiment [1] (setting [7]) is 4%; in experiment [1] (setting [8]), 19%; in experiment [1] (at 50.0 µM), 66.1%; in experiment [2] (setting [7]), -18%; in experiment [2] (setting [8]), 17%; in experiment [2] (at 50.0 µM), 24.5%. Besides, the growth inhibition in experiment [3] (setting [7]) is -17%; in experiment [3] (setting [8]) it was 42%; in experiment [3] (at 50.0 µM) it was 72.6% (active); in experiment [4] (setting [7]), -4%; in experiment [4] (setting [8]), 7%; in experiment [4] (at 50.0 µM) it was 46.9%. In addition, the growth inhibition in experiment [5] (setting [7]) was 6%; in experiment [5] (setting [8]) it was 17%; in experiment [5] (at 50.0 µM), 56.3%; in experiment [6] (setting [7]) it was -14%; in experiment [6] (setting [8]) it was 36%; in experiment [6] (at 50.0 µM) it was 45%.

Source of the values: PubChem BioAssay (NCI).
